Test results from PubChem BioAssay (NCI).
Compounds without any hit were thinned out: in the full panel of roughly 83,000, 20% have a hit.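 Results are percent growth after 48 hours of single-concentration exposure. 100 means growth as in untreated cells, lower positive values show inhibition; negative values down to -100 show cell death.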 Unmarked numbers belong to inactive results. The source made the active and inactive calls. The calls were made as follows: active = growth percent below 10; inactive = the rest.

Tests used:
Experiment in all cases: NCI-60 one-dose screen, 48 h (100 = growth as untreated, 0 = no growth, -100 = all killed)
Conditions in all cases: 10 µM unless noted
RPMI-8226 leukemia = test system: RPMI-8226 leukemia
OVCAR-8 ovarian = test system: OVCAR-8 ovarian
OVCAR-5 ovarian = test system: OVCAR-5 ovarian
OVCAR-4 ovarian = test system: OVCAR-4 ovarian
IGROV1 ovarian = test system: IGROV1 ovarian
OVCAR-3 ovarian = test system: OVCAR-3 ovarian
HS 578T breast = test system: HS 578T breast
NCI/ADR-RES ovarian = test system: NCI/ADR-RES ovarian
T-47D breast = test system: T-47D breast

SMILES	growth (RPMI-8226 leukemia)	growth (OVCAR-8 ovarian)	growth (OVCAR-5 ovarian)	growth (OVCAR-4 ovarian)	growth (IGROV1 ovarian)	growth (OVCAR-3 ovarian)	growth (HS 578T breast)	growth (NCI/ADR-RES ovarian)	growth (T-47D breast)
Cc1ccc2sc3c(NCCCNCCO)nc4ccccc4c3c(=O)c2c1	-16.5% (active)	22.4%	90.7%	60.4%	48.8%	26.6%	44.2%	72.6%	-39.5% (active)
Nc1nc(-c2ccccc2Br)nn1-c1nc2ccccc2s1	102%	97.6%	98%	101%	101%	108%	104%	105%	105%
Cc1ccccc1CNC(=O)C1CN(c2ccc(Cl)cc2)N(c2ccc(Cl)cc2)C1=O (stereo unspecified)	65%	87.9%	91.8%	84.1%	89.7%	81.1%	85.5%	84.3%	71.6%
O=C1Nc2ccccc2/C1=C/c1cccs1	93.7%	91.6%	95.5%	37%	72%	90.5%	94.8%	91.8%	-4.77% (active)
CCCCN1CCN(c2ccc3nc(-c4ccc5nc(-c6ccc(OCC)cc6)[nH]c5c4)[nH]c3c2)CC1	-25.3% (active)	70.1%	135%	55.2%	71.9%	-18% (active)	74.4%	87.8%	59.7%
COc1ccc2oc(=O)cc(Cn3cc(Cn4cnc5c4c(=O)n(C)c(=O)n5C)nn3)c2c1	103%	106%	94%	103%	104%	110%	97.8%	105%	94.1%
COc1cc(/C=C2\CCC/C(=C\c3cc(CN4CCOCC4)c(O)c(OC)c3)C2=O)cc(CN2CCOCC2)c1O	19.9%	19%	34%	36.1%	50.7%	19.4%	55.1%	23.3%	63.3%
Cc1ccc(NC2=CC(=O)C(=O)c3ccccc32)c(C)c1	56.7%	27.9%	80.3%	48.1%	35.6%	-15.6% (active)	79.5%	15.6%	22.9%
O=C1/C(=C/c2cccc(O)c2)COc2ccc(O)cc21	-10.6% (active)	68.7%	105%	98.1%	78.1%	55.5%	101%	96.7%	86.8%
CNCCNc1nc2ccccc2c2c(=O)c3cccc(OC)c3sc12	-31.4% (active)	23.7%	47.3%	22.8%	29.7%	29.4%	40.8%	37.5%	54.4%
Brc1ccc(Oc2ccc(Nc3ncnc4onc(-c5ccccc5)c34)cc2)cc1	90.3%	97.8%	105%	88.2%	96.5%	119%	96.8%	94.1%	77.8%
O=c1cc(-c2ccccc2)oc2cc(OCc3cn(Cc4ccc(F)cc4)nn3)cc(OCc3cn(Cc4ccc(F)cc4)nn3)c12	45.6%	12.7%	55.1%	-9.56% (active)	43.5%	21.2%	20.9%	70.4%	40.6%
CCCN1C(=O)N(CCC)C2C1NN=c1s/c(=C3\C(=O)N(C(C)C)c4ccccc43)c(=O)n12 (stereo unspecified)	61.2%	58.4%	76%	42.9%	41.5%	-15% (active)	30.3%	44.5%	28.1%
O=C(/C=C/c1ccc(Cl)cc1)c1ccc(Nc2nc(NCCO)nc(Nc3ccc(Cl)cc3)n2)cc1	-3.49% (active)	70.8%	94.3%	52.8%	80.1%	63.2%	77.2%	84.6%	36.1%
COc1cc(/C=C2\CN(C)C/C(=C\c3cc(CN4CCCCC4)c(O)c(OC)c3)C2=O)cc(CN2CCCCC2)c1O	25.9%	39.2%	38.8%	38.6%	68.4%	7.74% (active)	81.9%	70.7%	67.2%
CS(=O)(=O)Nc1ccc(C(=O)NC(C(=O)NO)c2ccc(-c3cccc(F)c3)cc2)cc1 (stereo unspecified)	82.8%	97.3%	31.6%	70.9%	39.6%	64.7%	73%	66.6%	82.4%
CNCCNc1nc2ccccc2c2c(=O)c3cc(OC)ccc3sc12	-17.2% (active)	26.3%	70.8%	29.7%	42.8%	-40.7% (active)	56%	51.5%	-33.6% (active)
O=C(NCc1ccccc1)C1CN(c2ccc(Cl)cc2)N(c2ccc(Cl)cc2)C1=O (stereo unspecified)	85.5%	86.5%	95.2%	88.3%	92.1%	51.7%	74.7%	69.9%	63.9%
O=C1CCC(N2C(=O)c3cccc(NCCCCCCOc4ccc(Nc5nccc(Nc6ccccc6)n5)cc4)c3C2=O)C(=O)N1 (stereo unspecified)	38.5%	77.8%	109%	64.6%	72.5%	78.8%	98.2%	79.2%	39.5%
Cc1c(-c2csc(-n3nc(C(F)(F)F)cc3C(F)(F)F)n2)no[n+]1[O-]	97.2%	99.2%	99.2%	87.4%	102%	114%	98.2%	105%	87.5%
COc1cc(/C=C2\CN(S(=O)(=O)c3ccccc3)C/C(=C\c3cc(CN4CCCC4)c(O)c(OC)c3)C2=O)cc(CN2CCCC2)c1O	-13.3% (active)	19.2%	-9.14% (active)	34.8%	-27.6% (active)	11.1%	33.6%	92.7%	32.3%
NCCOc1ccccc1/C=C1\c2ccccc2-c2ccc([N+](=O)[O-])cc21	-48.6% (active)	-38.7% (active)	22.3%	30.3%	23.8%	-49.8% (active)	26.3%	23.5%	12.5%
O=C(/C=C/c1ccc(F)cc1)c1ccc(Nc2nc(NCCO)nc(Nc3ccc(Cl)cc3)n2)cc1	1.78% (active)	78.4%	96.8%	78.6%	96.4%	77%	86.8%	87.2%	41.5%
COC(=O)c1c2c(c(C)[n+]([O-])c1C)C(=O)C(NCc1ccc(F)c(F)c1)=CC2=O	29.9%	4.63% (active)	41.4%	-93.4% (active)	0.321% (active)	-19% (active)	80.2%	-6.62% (active)	10.9%
NC(CCc1nc2ccccc2c(=O)[nH]1)C(=O)O (stereo unspecified)	101%	104%	105%	103%	99.1%	119%	102%	110%	108%
Fc1ccc(Oc2ccc(Nc3ncnc4onc(-c5ccccc5)c34)cc2)cc1	113%	95.5%	101%	102%	87.6%	109%	96.6%	101%	94.5%
COc1ccc(/C=C2/SC(=O)N(CC(=O)N3CCN(c4cc5c(cc4F)c(=O)c(C(=O)O)cn5C4CC4)CC3)C2=O)cc1	119%	93.9%	103%	107%	96%	115%	99.9%	99.4%	104%
CC(C)Cn1c2c(c(=S)[nH]c1=O)CCC2	99.2%	101%	99.5%	101%	103%	111%	102%	106%	111%
O=C1/C(=C\c2ccc[nH]2)c2ccccc2N1c1ccccc1	94.4%	102%	87.9%	67.7%	84.5%	112%	92.3%	90.2%	64.9%
